Inconclusive results are not listed. The source made the active and inactive calls. Calls follow the shape of the dose curve; as a rule, active = well fitted cell-killing curve with a large enough effect; inconclusive = small, poorly fitted or top-dose-only effect, or effect the other way; inactive = flat fitted curve, though single readings scatter.
test system: CAOV3; test: Primary qHTS to identify gynecologic anti-cancer compounds using libraries of approved drugs and bioactive compounds (AID 1345084); details: Gynecologic cancer cell panel viability, ATPlite luminescence, 48 h; series mostly up to 57.5 µM; activity change, negative = cytotoxicity: at the top concentration; also: nearly all actives have a fitted effect of over 55% in size
From the text: National Center for Advancing Translational Sciences [NCATS] Assay Overview: Chemotherapeutic drug responses vary from cancer to cancer and from patient to patient. These variations could be caused by a number of factors including patient genomic background, tumor mutations, tumor heterogeneity, and aspects of drug treatment. Chemotherapeutic drug resistance is also a common issue and can lead to ineffective treatment and patient death. Here we have profiled the cell killing effects of thousands of compounds to characterize the responses in three gynecological cancers, identify cancer-selective compounds, and understand the diversity of responses to these compounds from pan-cancer suppressors to single cell line selective compounds. In this assay, we screened a 7,914 compound drug library that included approved drug and bioactive compounds in six ovarian, three cervical, and […] placental cancer cell lines using the ATPlite assay for cell viability. […] The cervical cancer cell lines included HeLa, Ca Ski, and C-33 A. The placental cancer cell lines included JEG-3. HEK 293T cells were used as the control cell line to determine the selectivity index. ATPlite is a luminescence based assay reliant on the conversion of a luciferase substrate to light in the presence of ATP. As a cytotoxic compound will suppress growth and decrease the number of cells, the concentration of ATP will decrease, and less light signal will be detected in the well.
Assay Protocol Summary: 1,000 cells in 4 uL of media were dispensed into white, solid bottom 1536-well plates using a Multidrop Combi (Thermo Scientific). The Assay plates were incubated for 16 hours at 37 C with 5% CO2 in assay plates, followed by the addition of 23 nL of DMSO or drug dissolved in DMSO. Each compound was assayed in five concentrations (0.092, 0.46, 2.3, 11.5, and 57.5 uM), using the automated Wako 1536 Pin Tool workstation and incubated at 37 C with 5% CO2 48 hours. 4 uL of ATPlite, the ATP monitoring reagent, was then added to the each well of the assay plates using the Multidrop Combi reagent dispenser followed by incubation for 15 minutes at room temperature. The resulting luminescence was measured using the ViewLux plate reader.
% is scaled to controls: 0 for no effect and ±100 for the full control effect; potency is read from the fitted curve at half-maximal effect.

Structure (SMILES)	activity change, negative = cytotoxicity	Potency
Cc1cnc(C(=O)NCCc2ccc(S(=O)(=O)NC(=O)NC3CCCCC3)cc2)cn1	3.87% (inactive)	–
O=c1c(O)c(-c2ccc(O)c(O)c2)oc2cc(O)cc(O)c12	-21.2% (inactive)	–
CC(C(=O)O)c1cccc(C(=O)c2ccccc2)c1 (stereo not given)	-0.191% (inactive)	–
Cc1ccc(-c2cc(C(F)(F)F)nn2-c2ccc(S(N)(=O)=O)cc2)cc1	–	inactive
OCCN(CCO)c1nc(N2CCCCC2)c2nc(N(CCO)CCO)nc(N3CCCCC3)c2n1	-10% (inactive)	–
C[C@](N)(Cc1ccc(O)c(O)c1)C(=O)O	-2.69% (inactive)	–
O=C(c1ccc(F)cc1)C1CCN(CCn2c(=O)[nH]c3ccccc3c2=O)CC1	–	inactive
NC12CC3CC(CC(C3)C1)C2	-1.43% (inactive)	–
CN(C)c1nc(N(C)C)nc(N(C)C)n1	0% (inactive)	–
COc1ccc(C2CNC(=O)C2)cc1OC1CCCC1 (stereo not given)	0% (inactive)	–
Cc1cc(C(C)(C)C)cc(C)c1CC1=NCCN1	-2.67% (inactive)	–
Nc1nc2c(ncn2COC(CO)CO)c(=O)[nH]1	10.7% (inactive)	–
COc1nc(C)nc(Cl)c1NC1=NCCN1	17.1% (inactive)	–
CC(CCc1ccc(O)cc1)NCCc1ccc(O)c(O)c1 (stereo not given)	-4.79% (inactive)	–
NS(=O)(=O)c1cc2c(cc1Cl)NCNS2(=O)=O	-2.78% (inactive)	–
CCOC(=O)C(C)(C)Oc1ccc(Cl)cc1	0.966% (inactive)	–
CCCCc1oc2ccccc2c1C(=O)c1cc(I)c(OCCN(CC)CC)c(I)c1	11.1% (inactive)	–
CN1CCC(=C2c3ccccc3C=Cc3ccccc32)CC1	-6.89% (inactive)	–
CC[C@@]1(O)C(=O)OCc2c1cc1n(c2=O)Cc2cc3c(CN(C)C)c(O)ccc3nc2-1	–	3.16 µM (active)
CN(C)CCC=C1c2ccccc2C=Cc2ccccc21	-7% (inactive)	–

Structure (SMILES)	activity change, negative = cytotoxicity	Potency
CN(Cc1cnc2nc(N)nc(N)c2n1)c1ccc(C(=O)N[C@@H](CCC(=O)O)C(=O)O)cc1	3.6% (inactive)	–
COc1ccccc1OCCNCC(O)COc1cccc2[nH]c3ccccc3c12 (stereo not given)	-4.66% (inactive)	–
Clc1ccccc1C(c1ccccc1)(c1ccccc1)n1ccnc1	0.0064% (inactive)	–
Clc1ccc(C(c2ccccc2Cl)C(Cl)Cl)cc1 (stereo not given)	-27.6% (inactive)	–
NCCc1cnc[nH]1	-1.51% (inactive)	–
Clc1ccc2c(c1)C(N1CCNCC1)=Nc1ccccc1O2	–	inactive
CN1CCN(CCCN2c3ccccc3Sc3ccc(Cl)cc32)CC1	5.54% (inactive)	–
CCOC(=O)Nc1ccc(NCc2ccc(F)cc2)nc1N	15.7% (inactive)	–
Nc1c2c(nc3ccccc13)CCCC2	16.5% (inactive)	–
CCN1CCCC1CNC(=O)c1cc(S(=O)(=O)CC)c(N)cc1OC (stereo not given)	21.8% (inactive)	–
COc1ccc2c(c1)c(CC(=O)O)c(C)n2C(=O)c1ccc(Cl)cc1	-0.371% (inactive)	–
COc1ccccc1OCC(O)CN1CCN(CC(=O)Nc2c(C)cccc2C)CC1 (stereo not given)	2.57% (inactive)	–
Nc1nnc(-c2cccc(Cl)c2Cl)c(N)n1	9.52% (inactive)	–
Cc1ccc(C(=O)Nc2ccc(S(=O)(=O)O)c3cc(S(=O)(=O)O)cc(S(=O)(=O)O)c23)cc1NC(=O)c1cccc(NC(=O)Nc2cccc(C(=O)Nc3cc(C(=O)Nc4ccc(S(=O)(=O)O)c5cc(S(=O)(=O)O)cc(S(=O)(=O)O)c45)ccc3C)c2)c1	-4.02% (inactive)	–
CC1(CN2CCC(n3c(=O)[nH]c4ccccc43)CC2)OCc2ccccc2-n2cccc21 (stereo not given)	-10.7% (inactive)	–
NCCCCCC(=O)O	-8.5% (inactive)	–
CCc1cccc2c3c([nH]c12)C(CC)(CC(=O)O)OCC3 (stereo not given)	-3.68% (inactive)	–
OCCN1CCN(CCCN2c3ccccc3Sc3ccc(C(F)(F)F)cc32)CC1	-2.06% (inactive)	–
CCCNCC(O)COc1ccccc1C(=O)CCc1ccccc1 (stereo not given)	-0.831% (inactive)	–
NC(=O)OCC(COC(N)=O)c1ccccc1	-1.42% (inactive)	–

— PubChem BioAssay (NCATS)
